Test [1] is described as follows: NCI Yeast Anticancer Drug Screen. Data for the rad50 strain (AID 155).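 Note: 0% = growth of vehicle-only cultures of the same strain.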 As to conditions: S. cerevisiae rad50 strain growth inhibition, stronger effect = higher value. In short, it runs like this:
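Genetically altered yeast (DNA repair pathway); compound treatment; growth inhibition vs vehicle ctrl.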

Test [2] is described as follows: NCI Yeast Anticancer Drug Screen. Data for the mec2-1 strain (AID 157). As to conditions: S. cerevisiae mec2-1 strain, stronger effect = higher value. The procedure, abridged:
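Strain: mec2-1 (DNA repair/cell cycle alteration). Compound exposure, then growth measured; inhibition expressed relative to vehicle.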

The nature of test [3]: NCI Yeast Anticancer Drug Screen. Data for the sgs1 mgt1 strain (AID 161).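 Note: 0% = growth of cultures given vehicle only.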 As to conditions: S. cerevisiae sgs1 mgt1 strain, stronger effect = higher value. In short, it runs like this:
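Genetically altered yeast, compound exposure, growth inhibition relative to vehicle.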

A short description of test [4]: NCI Yeast Anticancer Drug Screen. Data for the cln2 rad14 strain (AID 165).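 Note: 0% = growth equal to vehicle treated cultures.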 As to conditions: S. cerevisiae cln2 rad14 strain, stronger effect = higher value. The procedure, abridged: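 Compounds are applied to the cln2 rad14 yeast strain, and growth is then compared with that of vehicle-treated cultures to give inhibition.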
Test [5] is described as follows: NCI Yeast Anticancer Drug Screen. Data for the bub3 strain (AID 167). As to conditions: S. cerevisiae bub3 mutant strain, stronger effect = higher value. In short, it runs like this: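 Yeast carrying a defined mutation is treated with each compound, and growth is compared with that of vehicle-exposed cells to give inhibition.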
The nature of test [6]: NCI Yeast Anticancer Drug Screen. Data for the mlh1 rad18 strain (AID 175). As to conditions: S. cerevisiae mlh1 rad18 strain growth inhibition, stronger effect = higher value. The procedure, abridged:
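Read-out is yeast growth inhibition, calculated against vehicle-only controls. The compound was applied to a strain engineered with DNA damage repair alterations.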

[7] abbreviates: at 5.0 µM (retest, dose inferred, filed as 0.5).
[8] abbreviates: at 50.0 µM (retest, dose inferred, filed as 5.0).

This is part of a sample that, as a whole, favours compounds with a hit. Of some 79,000 tested, about 15% had one in any assay. Values without a mark were called inactive. Activity calls are given as the source filed them. Cut-off read from the data, not from the text of the source: active = growth inhibition above about 70%; inactive = the rest.

Take `O=C1CCCCC1=C(I)I`: the growth inhibition was 18% in test [1] (setting [7]); 18% in test [1] (setting [8]); 56.2% in test [1] (at 50.0 µM); 18% in test [2] (setting [7]); 18% in test [2] (setting [8]); 66.5% in test [2] (at 50.0 µM). The growth inhibition in test [3] (setting [7]) is 13%; in test [3] (setting [8]), 13%; in test [3] (at 50.0 µM), 68.8%; in test [4] (setting [7]) it was -4%; in test [4] (setting [8]), -4%; in test [4] (at 50.0 µM), 39.8%. Besides, the growth inhibition in test [5] (setting [7]) was 2%; in test [5] (setting [8]), 2%; in test [5] (at 50.0 µM), 74.4% (active); in test [6] (setting [7]), 12%; in test [6] (setting [8]), 12%; in test [6] (at 50.0 µM) it was 72.2% (active).

With `FC(F)(F)c1ccccc1NC(=S)SCc1ccco1`, the growth inhibition in test [1] (setting [7]) was 1%; in test [1] (setting [8]), 52%; in test [1] (at 50.0 µM), 93.7% (active); in test [2] (setting [7]), 1%; in test [2] (setting [8]), 32%; in test [2] (at 50.0 µM), 76.3% (active). Moreover, the growth inhibition was 1% in test [3] (setting [7]); 45% in test [3] (setting [8]); 87.7% (active) in test [3] (at 50.0 µM); -4% in test [4] (setting [7]); 17% in test [4] (setting [8]); 52.1% in test [4] (at 50.0 µM). In addition, the growth inhibition is 8% in test [5] (setting [7]); 33% in test [5] (setting [8]); 81.3% (active) in test [5] (at 50.0 µM); -2% in test [6] (setting [7]); 57% in test [6] (setting [8]); 88.3% (active) in test [6] (at 50.0 µM).

With `CC(=O)Nc1cccc(Oc2ccc(Br)cc2[N+](=O)[O-])c1`, the growth inhibition in test [1] (setting [7]) is -3%; in test [1] (setting [8]), 66%; in test [1] (at 50.0 µM) it was 58.5%; in test [2] (setting [7]), 1%; in test [2] (setting [8]), 78% (active); in test [2] (at 50.0 µM), 10%. The growth inhibition is 9% in test [3] (setting [7]); 94% (active) in test [3] (setting [8]); 83.1% (active) in test [3] (at 50.0 µM); 0% in test [4] (setting [7]); 47% in test [4] (setting [8]); 24.7% in test [4] (at 50.0 µM). Further, the growth inhibition in test [5] (setting [7]) was -1%; in test [5] (setting [8]), 63%; in test [5] (at 50.0 µM) it was 42.6%; in test [6] (setting [7]), 20%; in test [6] (setting [8]) it was 89% (active); in test [6] (at 50.0 µM), 70.5% (active).

As to `CCOC(=O)C(=C=Cc1cccs1)C(=O)c1ccccc1`, the growth inhibition in test [1] (setting [7]) was 16%; in test [1] (setting [8]) it was 84% (active); in test [1] (at 50.0 µM) it was 87% (active); in test [2] (setting [7]), -14%; in test [2] (setting [8]) it was 95% (active); in test [2] (at 50.0 µM) it was 90.5% (active). Moreover, the growth inhibition in test [3] (setting [7]) is 3%; in test [3] (setting [8]), 92% (active); in test [3] (at 50.0 µM), 90.8% (active); in test [4] (setting [7]), -10%; in test [4] (setting [8]), 91% (active); in test [4] (at 50.0 µM), 90.7% (active). Besides, the growth inhibition is -13% in test [5] (setting [7]); 97% (active) in test [5] (setting [8]); 89.8% (active) in test [5] (at 50.0 µM); -10% in test [6] (setting [7]); 94% (active) in test [6] (setting [8]); 83.9% (active) in test [6] (at 50.0 µM).

For `Cc1nnc2nc3c(nn12)c1ccccc1n3C`, the growth inhibition in test [1] (setting [7]) was -155%; in test [1] (setting [8]), -54%; in test [1] (at 50.0 µM), 46.3%; in test [2] (setting [7]) it was -49%; in test [2] (setting [8]), -33%; in test [2] (at 50.0 µM), 31.8%. The growth inhibition was -65% in test [3] (setting [7]); -46% in test [3] (setting [8]); 15.8% in test [3] (at 50.0 µM); -60% in test [4] (setting [7]); -44% in test [4] (setting [8]); 75.8% (active) in test [4] (at 50.0 µM). In addition, the growth inhibition was -64% in test [5] (setting [7]); -57% in test [5] (setting [8]); -0.35% in test [5] (at 50.0 µM); -146% in test [6] (setting [7]); -77% in test [6] (setting [8]); 5.45% in test [6] (at 50.0 µM).

As for `CCN(CC)CCCNc1cc(C)nc2c1ccc1c2ccc2c(NCCCN(CC)CC)cc(C)nc21`, the growth inhibition was -4% in test [1] (setting [7]); 92% (active) in test [1] (setting [8]); 61.9% in test [1] (at 50.0 µM); -2% in test [2] (setting [7]); 75% (active) in test [2] (setting [8]); 97.8% (active) in test [2] (at 50.0 µM). In addition, the growth inhibition is -1% in test [3] (setting [7]); 78% (active) in test [3] (setting [8]); 65.8% in test [3] (at 50.0 µM); -7% in test [4] (setting [7]); 82% (active) in test [4] (setting [8]); 73.7% (active) in test [4] (at 50.0 µM). Also, the growth inhibition is -4% in test [5] (setting [7]); 97% (active) in test [5] (setting [8]); 96.7% (active) in test [5] (at 50.0 µM); -4% in test [6] (setting [7]); 81% (active) in test [6] (setting [8]); 94.2% (active) in test [6] (at 50.0 µM).

With `Cc1ccc(NC(=O)CCC(=O)CC(=O)C(C)(C)C)cc1C`, the growth inhibition in test [1] (setting [7]) was 16%; in test [1] (setting [8]), 7%; in test [1] (at 50.0 µM), 1.1%; in test [2] (setting [7]) it was 2%; in test [2] (setting [8]), -2%; in test [2] (at 50.0 µM), -14.3%. Besides, the growth inhibition in test [3] (setting [7]) was 13%; in test [3] (setting [8]), 3%; in test [3] (at 50.0 µM), -13.8%; in test [4] (setting [7]), -5%; in test [4] (setting [8]), 4%; in test [4] (at 50.0 µM) it was 34.8%. Besides, the growth inhibition in test [5] (setting [7]) was -6%; in test [5] (setting [8]), 3%; in test [5] (at 50.0 µM), -7.9%; in test [6] (setting [7]), -2%; in test [6] (setting [8]), -4%; in test [6] (at 50.0 µM) it was -15.7%.

With `OC(COc1ccc(Cl)cc1)COc1ccc(Cl)cc1`, the growth inhibition in test [1] (setting [7]) was 0%; in test [1] (setting [8]), 92% (active); in test [1] (at 50.0 µM) it was 98.4% (active); in test [2] (setting [7]) it was -3%; in test [2] (setting [8]), 91% (active); in test [2] (at 50.0 µM), 99.4% (active). The growth inhibition in test [3] (setting [7]) is -3%; in test [3] (setting [8]), 86% (active); in test [3] (at 50.0 µM) it was 99.4% (active); in test [4] (setting [7]), -19%; in test [4] (setting [8]) it was 86% (active); in test [4] (at 50.0 µM), 99% (active). In addition, the growth inhibition in test [5] (setting [7]) is -8%; in test [5] (setting [8]) it was 92% (active); in test [5] (at 50.0 µM), 99.5% (active); in test [6] (setting [7]), 0%; in test [6] (setting [8]), 93% (active); in test [6] (at 50.0 µM) it was 99.3% (active).

`CC(=O)Oc1ccc(N=[N+]([O-])c2ccc(OC(C)=O)cc2)cc1`: the growth inhibition in test [1] (setting [7]) is 5%; in test [1] (setting [8]), 12%; in test [1] (at 50.0 µM), 1.95%; in test [2] (setting [7]) it was 13%; in test [2] (setting [8]), 40%; in test [2] (at 50.0 µM), -2.6%. In addition, the growth inhibition in test [3] (setting [7]) was 2%; in test [3] (setting [8]), 19%; in test [3] (at 50.0 µM) it was 45.6%; in test [4] (setting [7]), 10%; in test [4] (setting [8]), 23%; in test [4] (at 50.0 µM), 18.4%. The growth inhibition was -4% in test [5] (setting [7]); 2% in test [5] (setting [8]); 14.7% in test [5] (at 50.0 µM); -1% in test [6] (setting [7]); 5% in test [6] (setting [8]); -13% in test [6] (at 50.0 µM).

For the compound `COc1ccc(Cc2c(-c3ccc(C)cc3)n[nH]c(=O)c2C2C(=O)N(c3ccccc3)N=C2c2ccccc2)cc1` (stereo not given), the growth inhibition in test [1] (setting [7]) was 98% (active); in test [1] (setting [8]) it was 95% (active); in test [1] (at 50.0 µM), 97% (active); in test [2] (setting [7]), 99% (active); in test [2] (setting [8]), 96% (active); in test [2] (at 50.0 µM), 95.3% (active). The growth inhibition in test [3] (setting [7]) was 97% (active); in test [3] (setting [8]) it was 97% (active); in test [3] (at 50.0 µM) it was 98.2% (active); in test [4] (setting [7]), 98% (active); in test [4] (setting [8]) it was 97% (active); in test [4] (at 50.0 µM) it was 96% (active). For the same compound, the growth inhibition in test [5] (setting [7]) is 63%; in test [5] (setting [8]) it was 96% (active); in test [5] (at 50.0 µM) it was 97.5% (active); in test [6] (setting [7]), 47%; in test [6] (setting [8]) it was 94% (active); in test [6] (at 50.0 µM), 96% (active).
